Data reported in PubChem BioAssay (NCI).
The panel holds about 79,000 compounds, 15% with a hit somewhere; the sample as a whole holds those more often. Values without a mark were called inactive. Active and inactive are the calls of the source. No stated cut-off is given here; in the data, active means growth inhibition above about 70%; inactive means the rest.

What was measured:
[1] = NCI Yeast Anticancer Drug Screen. Data for the rad52 strain (AID 147);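 further: 0% = growth of vehicle-treated control cultures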; conditions: S. cerevisiae rad52 mutant growth inhibition, stronger effect = higher value
Outline: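 Measured: yeast growth inhibition. System: strain with a defined DNA damage repair alteration. Reference: vehicle-treated control cultures.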

[2] = NCI Yeast Anticancer Drug Screen. Data for the wt1 strain (AID 149);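 further: 0% = growth of vehicle-treated wt1 cultures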; conditions: S. cerevisiae wt1 strain (SPY 50644) growth inhibition, stronger effect = higher value
Outline: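 Yeast wt1 strain exposed to compounds; growth inhibition measured relative to vehicle-treated controls.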

[3] = NCI Yeast Anticancer Drug Screen. Data for the rad50EPP+ strain (AID 151);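 further: 0% = growth of vehicle-treated control cultures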; conditions: S. cerevisiae rad50 mutant strain, stronger effect = higher value
Outline: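 One strain with a rad50 alteration (rad50EPP+) was compound-treated, its growth then compared to that of vehicle controls.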

[4] = NCI Yeast Anticancer Drug Screen. Data for the mgt1 strain (AID 153); conditions: S. cerevisiae mgt1 mutant growth inhibition, stronger effect = higher value
Outline: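 After exposure of the mgt1 yeast mutant to compound, growth was measured and reported as inhibition compared with vehicle controls.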

[5] = NCI Yeast Anticancer Drug Screen. Data for the rad50 strain (AID 155);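 further: 0% = growth of vehicle-only cultures of the same strain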; conditions: S. cerevisiae rad50 strain growth inhibition, stronger effect = higher value
Outline: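 Yeast carrying a defined DNA repair defect were exposed to test compounds, and growth was compared with vehicle-treated controls to give percent inhibition.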

[6] = NCI Yeast Anticancer Drug Screen. Data for the mec2-1 strain (AID 157); conditions: S. cerevisiae mec2-1 strain, stronger effect = higher value
Outline: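 Test agents were screened against the mec2-1 yeast strain, with defined DNA repair or cell cycle alteration. Growth was scored as inhibition against vehicle-only controls.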

[7] = NCI Yeast Anticancer Drug Screen. Data for the rad14 strain (AID 159);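 further: 0% = growth of vehicle-treated control cultures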; conditions: S. cerevisiae rad14 strain growth inhibition, stronger effect = higher value
Outline: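 Yeast cells carrying a defined DNA-repair defect were exposed to compounds, and growth inhibition was calculated relative to vehicle-treated control cultures.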

[8] = NCI Yeast Anticancer Drug Screen. Data for the sgs1 mgt1 strain (AID 161);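 further: 0% = growth of cultures given vehicle only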; conditions: S. cerevisiae sgs1 mgt1 strain, stronger effect = higher value
Outline: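 Mutant yeast exposed to compound; growth scored against vehicle-only wells.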

[9] = NCI Yeast Anticancer Drug Screen. Data for the CLN2oe strain (AID 163);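 further: 0% = growth of vehicle-only control cultures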; conditions: S. cerevisiae CLN2oe strain, stronger effect = higher value
Outline: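 Here, growth inhibition in a cell-cycle-altered yeast strain after compound exposure was quantified against vehicle control growth.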

[10] = NCI Yeast Anticancer Drug Screen. Data for the cln2 rad14 strain (AID 165);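 further: 0% = growth equal to vehicle treated cultures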; conditions: S. cerevisiae cln2 rad14 strain, stronger effect = higher value
Outline: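 Growth of compound-exposed yeast (cln2 rad14 genotype) measured and expressed as inhibition relative to vehicle.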

[11] = NCI Yeast Anticancer Drug Screen. Data for the bub3 strain (AID 167); conditions: S. cerevisiae bub3 mutant strain, stronger effect = higher value
Outline: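 Compounds were applied to a genetically altered yeast strain carrying a cell-cycle control defect. Growth inhibition was scored against vehicle-treated controls.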

[12] = NCI Yeast Anticancer Drug Screen. Data for the wt2 strain (AID 169);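 further: 0% = growth of vehicle-treated yeast cultures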; conditions: S. cerevisiae wt2 strain growth inhibition, stronger effect = higher value
Outline: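 Genetically defined yeast strains from a DNA-repair/cell-cycle panel were used. Compound-exposed yeast growth was measured, and the inhibition was calculated relative to vehicle treatment.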

[13] = NCI Yeast Anticancer Drug Screen. Data for the mlh1 strain (AID 171);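 further: 0% = growth of vehicle-treated control cultures of the same strain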; conditions: S. cerevisiae mlh1 strain growth inhibition, stronger effect = higher value
Outline: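 Here the genetically defined yeast mutant is grown with each compound, and the extent to which its growth falls below that of vehicle-exposed cells is reported.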

[14] = NCI Yeast Anticancer Drug Screen. Data for the sgs1 strain (AID 173);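 further: 0% = growth of vehicle-only control cultures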; conditions: S. cerevisiae sgs1 mutant, stronger effect = higher value
Outline: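 Relative growth inhibition, referenced to vehicle, was determined in a yeast strain with a defined alteration affecting DNA damage repair or cell cycle control after compound exposure.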

[15] = NCI Yeast Anticancer Drug Screen. Data for the mlh1 rad18 strain (AID 175); conditions: S. cerevisiae mlh1 rad18 strain growth inhibition, stronger effect = higher value
Outline: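 In this whole-cell yeast screen, a strain with altered DNA damage repair is challenged with compound, and its growth is measured against matched vehicle-treated controls.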

[16] = NCI Yeast Anticancer Drug Screen. Data for the rad18 strain (AID 177); conditions: S. cerevisiae rad18 mutant growth inhibition, stronger effect = higher value
Outline: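 Screen uses a yeast strain with a defined lesion in DNA damage repair; compound effect is read as loss of growth compared to untreated vehicle cultures.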

[17] = at 5.0 µM (retest, dose inferred, filed as 0.5)
[18] = at 50.0 µM (retest, dose inferred, filed as 5.0)

CC(C)c1ccccc1NC(=O)/C(Cl)=C(\Cl)C(=O)O
growth inhibition ([1]; at 1.2 µM): 0%
growth inhibition ([1]; at 3.7 µM): 1%
growth inhibition ([1]; at 11.0 µM): 0%
growth inhibition ([1]; at 33.0 µM): 5%
growth inhibition ([1]; at 100.0 µM): 99% (active)
growth inhibition ([2]; at 1.2 µM): -1%
growth inhibition ([2]; at 3.7 µM): -1%
growth inhibition ([2]; at 11.0 µM): -1%
growth inhibition ([2]; at 33.0 µM): 1%
growth inhibition ([2]; at 100.0 µM): 59%
growth inhibition ([3]; at 1.2 µM): 2%
growth inhibition ([3]; at 3.7 µM): 4%
growth inhibition ([3]; at 11.0 µM): 7%
growth inhibition ([3]; at 33.0 µM): 21%
growth inhibition ([3]; at 100.0 µM): 99% (active)
growth inhibition ([4]; at 1.2 µM): 1%
growth inhibition ([4]; at 3.7 µM): 3%
growth inhibition ([4]; at 11.0 µM): 5%
growth inhibition ([4]; at 33.0 µM): 8%
growth inhibition ([4]; at 100.0 µM): 94% (active)
growth inhibition ([5]; at 1.2 µM): 0%
growth inhibition ([5]; at 3.7 µM): 0%
growth inhibition [5, 17]: 0%
growth inhibition ([5]; at 11.0 µM): -2%
growth inhibition ([5]; at 33.0 µM): 11%
growth inhibition [5, 18]: 82% (active)
growth inhibition ([5]; at 50.0 µM): 30.1%
growth inhibition ([5]; at 100.0 µM): 98% (active)
growth inhibition ([6]; at 1.2 µM): 1%
growth inhibition ([6]; at 3.7 µM): 0%
growth inhibition [6, 17]: 26%
growth inhibition ([6]; at 11.0 µM): 1%
growth inhibition ([6]; at 33.0 µM): 7%
growth inhibition [6, 18]: 27%
growth inhibition ([6]; at 50.0 µM): 6.85%
growth inhibition ([6]; at 100.0 µM): 99% (active)
growth inhibition ([7]; at 1.2 µM): 2%
growth inhibition ([7]; at 3.7 µM): 2%
growth inhibition ([7]; at 11.0 µM): 4%
growth inhibition ([7]; at 33.0 µM): 6%
growth inhibition ([7]; at 100.0 µM): 93% (active)
growth inhibition [8, 17]: -12%
growth inhibition [8, 18]: 16%
growth inhibition ([8]; at 50.0 µM): 2.4%
growth inhibition ([9]; at 1.2 µM): 1%
growth inhibition ([9]; at 3.7 µM): 6%
growth inhibition ([9]; at 11.0 µM): 5%
growth inhibition ([9]; at 33.0 µM): 2%
growth inhibition ([9]; at 100.0 µM): 82% (active)
growth inhibition [10, 17]: 13%
growth inhibition [10, 18]: 63%
growth inhibition ([10]; at 50.0 µM): 51.6%
growth inhibition ([11]; at 1.2 µM): 0%
growth inhibition ([11]; at 3.7 µM): 1%
growth inhibition [11, 17]: 9%
growth inhibition ([11]; at 11.0 µM): 5%
growth inhibition ([11]; at 33.0 µM): 7%
growth inhibition [11, 18]: 77% (active)
growth inhibition ([11]; at 50.0 µM): 8.1%
growth inhibition ([11]; at 100.0 µM): 97% (active)
growth inhibition ([12]; at 1.2 µM): 1%
growth inhibition ([12]; at 3.7 µM): 0%
growth inhibition ([12]; at 11.0 µM): 0%
growth inhibition ([12]; at 33.0 µM): 4%
growth inhibition ([12]; at 100.0 µM): 88% (active)
growth inhibition ([13]; at 1.2 µM): -1%
growth inhibition ([13]; at 3.7 µM): 1%
growth inhibition ([13]; at 11.0 µM): 2%
growth inhibition ([13]; at 33.0 µM): 4%
growth inhibition ([13]; at 100.0 µM): 66%
growth inhibition ([14]; at 1.2 µM): 2%
growth inhibition ([14]; at 3.7 µM): 4%
growth inhibition ([14]; at 11.0 µM): 5%
growth inhibition ([14]; at 33.0 µM): 12%
growth inhibition ([14]; at 100.0 µM): 96% (active)
growth inhibition [15, 17]: 21%
growth inhibition [15, 18]: 28%
growth inhibition ([15]; at 50.0 µM): 11.9%
growth inhibition ([16]; at 1.2 µM): 0%
growth inhibition ([16]; at 3.7 µM): 0%
growth inhibition ([16]; at 11.0 µM): 1%
growth inhibition ([16]; at 33.0 µM): 8%
growth inhibition ([16]; at 100.0 µM): 98% (active)

O=C1C2CC[C@@H]3C(=O)C(Cl)(Cl)[C@@H]3CCC2C1(Cl)Cl (stereo partly specified)
growth inhibition ([1]; at 1.2 µM): 12%
growth inhibition ([1]; at 3.7 µM): 25%
growth inhibition ([1]; at 11.0 µM): 46%
growth inhibition ([1]; at 33.0 µM): 69%
growth inhibition ([1]; at 100.0 µM): 76% (active)
growth inhibition ([2]; at 1.2 µM): 0%
growth inhibition ([2]; at 3.7 µM): 1%
growth inhibition ([2]; at 11.0 µM): 2%
growth inhibition ([2]; at 33.0 µM): 9%
growth inhibition ([2]; at 100.0 µM): 12%
growth inhibition ([3]; at 1.2 µM): 8%
growth inhibition ([3]; at 3.7 µM): 15%
growth inhibition ([3]; at 11.0 µM): 37%
growth inhibition ([3]; at 33.0 µM): 56%
growth inhibition ([3]; at 100.0 µM): 50%
growth inhibition ([4]; at 1.2 µM): -2%
growth inhibition ([4]; at 3.7 µM): -1%
growth inhibition ([4]; at 11.0 µM): 8%
growth inhibition ([4]; at 33.0 µM): -2%
growth inhibition ([4]; at 100.0 µM): 4%
growth inhibition ([5]; at 1.2 µM): 5%
growth inhibition ([5]; at 3.7 µM): 12%
growth inhibition [5, 17]: 19%
growth inhibition ([5]; at 11.0 µM): -2%
growth inhibition ([5]; at 33.0 µM): 33%
growth inhibition [5, 18]: 70% (active)
growth inhibition ([5]; at 50.0 µM): 83.3% (active)
growth inhibition ([5]; at 100.0 µM): 37%
growth inhibition ([6]; at 1.2 µM): 2%
growth inhibition ([6]; at 3.7 µM): 6%
growth inhibition [6, 17]: -2%
growth inhibition ([6]; at 11.0 µM): 11%
growth inhibition ([6]; at 33.0 µM): 21%
growth inhibition [6, 18]: 49%
growth inhibition ([6]; at 50.0 µM): 81.9% (active)
growth inhibition ([6]; at 100.0 µM): 24%
growth inhibition ([7]; at 1.2 µM): 0%
growth inhibition ([7]; at 3.7 µM): 3%
growth inhibition ([7]; at 11.0 µM): 6%
growth inhibition ([7]; at 33.0 µM): 13%
growth inhibition ([7]; at 100.0 µM): 22%
growth inhibition [8, 17]: 18%
growth inhibition [8, 18]: 67%
growth inhibition ([8]; at 50.0 µM): 84.6% (active)
growth inhibition ([9]; at 1.2 µM): 3%
growth inhibition ([9]; at 3.7 µM): 0%
growth inhibition ([9]; at 11.0 µM): 5%
growth inhibition ([9]; at 33.0 µM): 10%
growth inhibition ([9]; at 100.0 µM): 20%
growth inhibition [10, 17]: 2%
growth inhibition [10, 18]: 22%
growth inhibition ([10]; at 50.0 µM): 78.8% (active)
growth inhibition ([11]; at 1.2 µM): 1%
growth inhibition ([11]; at 3.7 µM): 2%
growth inhibition [11, 17]: -30%
growth inhibition ([11]; at 11.0 µM): 12%
growth inhibition ([11]; at 33.0 µM): 10%
growth inhibition [11, 18]: 10%
growth inhibition ([11]; at 50.0 µM): 70.8% (active)
growth inhibition ([11]; at 100.0 µM): 11%
growth inhibition ([12]; at 1.2 µM): 1%
growth inhibition ([12]; at 3.7 µM): 3%
growth inhibition ([12]; at 11.0 µM): 7%
growth inhibition ([12]; at 33.0 µM): 10%
growth inhibition ([12]; at 100.0 µM): 14%
growth inhibition ([13]; at 1.2 µM): 1%
growth inhibition ([13]; at 3.7 µM): 1%
growth inhibition ([13]; at 11.0 µM): 4%
growth inhibition ([13]; at 33.0 µM): 10%
growth inhibition ([13]; at 100.0 µM): 9%
growth inhibition ([14]; at 1.2 µM): -21%
growth inhibition ([14]; at 3.7 µM): 20%
growth inhibition ([14]; at 11.0 µM): 33%
growth inhibition ([14]; at 33.0 µM): 51%
growth inhibition ([14]; at 100.0 µM): 53%
growth inhibition [15, 17]: 31%
growth inhibition [15, 18]: 88% (active)
growth inhibition ([15]; at 50.0 µM): 79.2% (active)
growth inhibition ([16]; at 1.2 µM): 59%
growth inhibition ([16]; at 3.7 µM): 85% (active)
growth inhibition ([16]; at 11.0 µM): 94% (active)
growth inhibition ([16]; at 33.0 µM): 95% (active)
growth inhibition ([16]; at 100.0 µM): 96% (active)
